Assay results as given in PubChem BioAssay (NCI).
About 83,000 compounds went through this panel and 20% of them were active in at least one assay; those are over-represented in the sample as a whole.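 Growth was measured after 48 h exposure to one concentration of compound in 96-well plates. Values under 10 count as active.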 Values without a mark were called inactive. Activity calls are given as the source filed them.

Assays:
Experiment in all cases: NCI-60 one-dose screen, 48 h (100 = growth as untreated, 0 = no growth, -100 = all killed)
Conditions in all cases: 10 µM unless noted
SR leukemia = tested on: SR leukemia
RPMI-8226 leukemia = tested on: RPMI-8226 leukemia
OVCAR-8 ovarian = tested on: OVCAR-8 ovarian
OVCAR-5 ovarian = tested on: OVCAR-5 ovarian
SK-OV-3 ovarian = tested on: SK-OV-3 ovarian
IGROV1 ovarian = tested on: IGROV1 ovarian
OVCAR-3 ovarian = tested on: OVCAR-3 ovarian
HS 578T breast = tested on: HS 578T breast
NCI/ADR-RES ovarian = tested on: NCI/ADR-RES ovarian
T-47D breast = tested on: T-47D breast
BT-549 breast = tested on: BT-549 breast
MDA-MB-435 melanoma = tested on: MDA-MB-435 melanoma
SW-620 colon = tested on: SW-620 colon
MCF7 breast = tested on: MCF7 breast
HCT-116 colon = tested on: HCT-116 colon
KM12 colon = tested on: KM12 colon
HCC-2998 colon = tested on: HCC-2998 colon
OVCAR-4 ovarian = tested on: OVCAR-4 ovarian

Compound | growth (SR leukemia) | growth (RPMI-8226 leukemia) | growth (OVCAR-8 ovarian) | growth (OVCAR-5 ovarian) | growth (SK-OV-3 ovarian) | growth (IGROV1 ovarian) | growth (OVCAR-3 ovarian) | growth (HS 578T breast) | growth (NCI/ADR-RES ovarian) | growth (T-47D breast) | growth (BT-549 breast) | growth (MDA-MB-435 melanoma) | growth (SW-620 colon) | growth (MCF7 breast) | growth (HCT-116 colon) | growth (KM12 colon) | growth (HCC-2998 colon) | growth (OVCAR-4 ovarian)
COc1ccccc1OCC(=O)N1CCCCCC1 | 95.1% | 101% | 97.2% | 94.8% | 109% | 104% | 116% | 107% | 103% | 103% | 129% | 101% | 100% | 92.8% | 123% | 97.3% |  | 
COc1ccc(/C=C(/c2ccccc2)[N+](=O)[O-])cc1 | -19.1% (active) | -28% (active) | -7.29% (active) | -59.6% (active) | 9.1% (active) | -26.1% (active) | -96.5% (active) | 14.4% | 7.74% (active) | -64.5% (active) | -18.7% (active) | -35.6% (active) | -57.6% (active) | -31.3% (active) | -71.6% (active) | -36.2% (active) | -80.7% (active) | 
COc1ccc(C2=C(c3ccccc3)c3ccc(OC(C)=O)cc3OC2(C)C)cc1 | 41.2% | 32% | 125% | 85.3% | 116% | 96.7% | 85.1% | 104% | 77.2% | 83.9% | 140% | 80.5% | 82.1% | 93.9% | 88.9% | 52.7% | 86.5% | 
Fc1ccccc1CSc1ncnc2nc[nH]c12 | 105% | 95.1% | 80.5% | 110% |  |  | 118% | 111% | 114% | 97.7% |  | 109% | 96% | 96.9% | 97.6% | 112% | 111% | 113%
COc1ccc(/C=C/C(=O)c2ccc(OC)c(OC)c2)cc1O | 18.6% | 65.2% | 28.5% | 97.5% | 104% | 74.5% | 18.8% | 92.6% | 5.7% (active) | 75.7% | 85.2% | 75% | 17.1% | 51.6% | 20.3% | 70.6% | 102% | 
Cc1ccc(C2CC(c3cccc(Nc4ccncc4)c3)=NN2c2ccccc2)cc1 (stereo not drawn) | -13.3% (active) | -48.7% (active) | -50.7% (active) | -93.4% (active) | -31.4% (active) | -92.7% (active) | -89.2% (active) | -57.5% (active) | -72.8% (active) | -58.2% (active) | 81.2% | -89.5% (active) | -62.7% (active) | -92% (active) | -78% (active) | -88.3% (active) | -92.2% (active) | 
COc1ccc(C(=O)c2cc3c(N)c(C(=O)Nc4cccc5ccccc45)sc3nc2C)cc1 | -11.9% (active) | 5.61% (active) | -5.04% (active) | 39.9% | 32% | 23.8% | -7.2% (active) | 11.3% | 8.37% (active) | 32.6% | 45.1% | -6.84% (active) | 21.9% | 19.4% | 6.55% (active) | 12.3% | 20.8% | 
CNC(=O)c1c(NC(=O)c2ccc(C(C)C)cc2)sc2c(CN(C)C)c(O)ccc12 | -9.94% (active) | 22.5% | 112% | 106% | 99.7% | 90.5% | 99.3% | 89.6% | 91.3% | 80.6% |  | 89.8% | 17.2% | 68.6% | 46.1% | 66.2% | 55.4% | 
C#CC(=O)Nc1cccc2c1cc(C)n2-c1nc2c(c(NCc3ccccc3)n1)CCCC2 | -32.2% (active) | -22.3% (active) | -14% (active) | -16% (active) | -94.4% (active) | -28.1% (active) | -9.24% (active) | -7.53% (active) | 6.91% (active) | -41.4% (active) | -47.3% (active) | -81.4% (active) | -59.3% (active) | -39.8% (active) |  | -27.6% (active) |  | 
CCN(CC)CCCC(C)Nc1cc(-c2cccc(OC(F)(F)F)c2)nc2ccc(N3CCCC3)cc12 (stereo not drawn) | -31.6% (active) | -37% (active) | -5.79% (active) | 31.1% | 82% | 29.9% | 0.648% (active) | -22.3% (active) | 13.4% | -19.3% (active) | 78.7% | -84.4% (active) | -37.5% (active) | -10% (active) | -53.7% (active) | 7.78% (active) | -58.2% (active) | 
COc1ccc(C(=O)/C=C/c2ccc(OCc3ccccc3)c(OC)c2)cc1OC | 11.2% | -3.1% (active) | 17.4% | 107% | 91% | 84.3% | 10.3% | 94.7% | 36.4% | 47.4% |  | 61% | 12.9% | 22.5% | 18.2% | 36.5% |  | 
CC(=O)OC1CCC2(C)C(CCC3C4CC=C(C(C)=O)C4(C)OC(=O)CC32)C1 (stereo not drawn) | -48.4% (active) | -31.7% (active) | -20.4% (active) | 75.1% | 109% | 61.5% | -36.2% (active) | 75.1% | 37.5% | 17.4% | 28.8% |  | -48.7% (active) | 11.2% | -98.9% (active) | 81.6% | 73.8% | 
COc1cc(C2CC(c3cccc(Nc4ccncc4)c3)=NN2c2ccc(Cl)cc2)cc(OC)c1OC (stereo not drawn) | 2.48% (active) | -18.7% (active) | -26.5% (active) | 72.1% | 64.5% | 4.16% (active) | -25.3% (active) | 27.8% | 42.7% | 71.3% | 107% | -88.3% (active) | -66.6% (active) | -36.1% (active) | 105% | -74.5% (active) | -36.2% (active) | 
O=S(=O)(NCCCNc1nccc(-c2c(-c3cccc(O)c3)nc3occn23)n1)c1ccc(Br)cc1 | 89.8% | 86.4% | 86% | 137% | 94% | 79.2% | 102% | 91.6% | 107% | 83.2% | 105% | 40.6% | 112% | 98.8% | 65.2% | 94.4% | 121% | 
FCc1nc2nc(Cl)c(Cl)nc2[nH]1 | 95.9% | 97% | 102% | 93.3% | 97.1% | 108% | 108% | 101% | 107% | 101% | 104% | 107% | 103% | 96.5% | 101% | 104% | 104% | 
COc1ccc(-c2c[nH]c(C(=O)O)c2-c2cc(OC)c3c(c2OC)OCO3)cc1 | 106% | 140% | 101% | 96.5% | 119% | 103% | 109% | 99.9% | 99.2% |  | 103% |  | 103% | 103% |  | 105% | 100% | 
O=C(Nc1cccc(Cl)c1)c1cc(Cl)ccc1O | 12.3% | -20.9% (active) | 9.51% (active) | 12.3% |  | 17.5% | 13.5% | -7.76% (active) | 2.78% (active) |  | -6.47% (active) | 5.73% (active) | 6.44% (active) | 4.21% (active) |  | 5.13% (active) |  | 27.4%
COc1ccccc1Nc1cc(O)c2c(=O)cc(-c3ccccc3)oc2c1 | 5.75% (active) | 16.4% | 32.4% | 78.1% | 50.7% | 51.4% | 5.9% (active) | 45.6% | 11.5% | 31.4% | 40.9% | -24.3% (active) | 20.8% | 17.3% | 14.1% | 36.2% | 71.9% | 
N#Cc1c(Nc2ccccc2)nn2cc(-c3nc4ccccc4s3)c(N)nc12 | 74.3% | 91.9% | 70.7% | 88.5% | 90.2% | 65.5% | 97% | 64.3% | 50.6% | 68.9% | 67.2% | 93.6% | 72.2% | 63.3% | 76.4% | 88.2% | 88% | 
